PubChem BioAssay (Tox21)
Inconclusive results are not listed. The source made the active and inactive calls. Calls come from the whole dose curve; as a rule, active = well fitted curve in the direction sought with a large enough effect in the repeat runs; inconclusive = weak or mixed curves; inactive = no such curve, though single readings can be large; an effect the other way counts as inactive or inconclusive.

Molecular target: Aromatase (Homo sapiens) (UniProt P11511)
Assay: qHTS assay to identify aromatase inhibitors (AID 743083)
Conditions: MCF-7 aro ERE, testosterone-driven ERE luciferase, 24 h; series mostly up to 70.3 µM; activity, negative = inhibition: at the top concentration
% is set by controls: 0 for no effect and ±100 for the full control effect; potency is the fitted concentration of half-maximal effect.
Note: nearly all actives have a fitted effect of over 55% in size.

Sequence of Aromatase (Homo sapiens) (P11511 whole entry, looked up): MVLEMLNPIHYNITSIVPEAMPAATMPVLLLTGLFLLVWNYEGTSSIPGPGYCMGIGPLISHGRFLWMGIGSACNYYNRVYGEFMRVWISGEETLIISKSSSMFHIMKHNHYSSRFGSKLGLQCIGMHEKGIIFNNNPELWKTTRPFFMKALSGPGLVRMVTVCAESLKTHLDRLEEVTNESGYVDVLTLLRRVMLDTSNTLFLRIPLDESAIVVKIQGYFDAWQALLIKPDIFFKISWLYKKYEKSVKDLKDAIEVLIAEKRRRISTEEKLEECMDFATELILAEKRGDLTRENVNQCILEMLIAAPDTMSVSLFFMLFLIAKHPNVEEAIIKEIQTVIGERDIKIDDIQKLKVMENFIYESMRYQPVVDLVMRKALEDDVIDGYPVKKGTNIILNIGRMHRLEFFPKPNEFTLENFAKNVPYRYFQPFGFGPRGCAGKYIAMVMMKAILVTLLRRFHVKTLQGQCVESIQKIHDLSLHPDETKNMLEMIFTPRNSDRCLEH

Row | Compound | Potency | activity, negative = inhibition
1 | Fc1ccccc1[C@@H](F)COC1CCC(Nc2ncnc3[nH]ncc23)CC1 (some centres not stated) | 24.3 µM (active) | 
2 | CC(C)=CC=O |  | 31.6% [at 95 µM] (inactive)
3 | CC(=O)Nc1ccc(N)cc1 |  | 9.39% [at 95 µM] (inactive)
4 | O=C(N/N=C/c1ccc([N+](=O)[O-])o1)c1ccc(O)cc1 | 10.1 µM (active) | 
5 | O=S1OCCO1 |  | 10.1% [at 95 µM] (inactive)
6 | CCOC(=O)CC(=O)C(=O)OCC |  | -0.0721% (inactive)
7 | CC(COc1ccc(C(C)(C)C)cc1)OS(=O)OCCCl (configuration not stated) |  | -1.47% [at 95 µM] (inactive)
8 | CCCOC(=O)c1ccc(C(=O)OCCC)nc1 |  | 35.9% (inactive)
9 | CCCCCCCCCCCCCCCCBr |  | -5.61% [at 32.5 µM] (inactive)
10 | C=CC(=C)CCCC(C)(C)OC(C)=O |  | 12.9% (inactive)
11 | OCC1CC=CCC1 (configuration not stated) |  | 34.3% (inactive)
12 | COc1cc2ncnc(Nc3ccc(F)c(Cl)c3)c2cc1OCCCN1CCOCC1 |  | 8.72% (inactive)
13 | CO[C@H]1C=CO[C@@]2(C)Oc3c(C)c(O)c4c(O)c(c5c(c4c3C2=O)=NC2(CCN(CC(C)C)CC2)N=5)NC(=O)/C(C)=C\C=C/[C@H](C)[C@H](O)[C@@H](C)[C@@H](O)[C@@H](C)[C@H](OC(C)=O)[C@@H]1C |  | -15.2% (inactive)
14 | CCCCCC=CCC=CCCCCCCCC(=O)OCC |  | 2.28% (inactive)
15 | COc1cc2c(N3CCN(C(=O)Nc4ccc(OC(C)C)cc4)CC3)ncnc2cc1OCCCN1CCCCC1 |  | 9.42% (inactive)
16 | CC(=O)[C@H]1CC[C@H]2[C@@H]3C=CC4=CC(=O)CC[C@@]4(C)[C@@H]3CC[C@]12C |  | 0.495% [at 32.5 µM] (inactive)
17 | CCCCCCCCCCCCCCC[C@H](O)[C@@H](N)CO |  | -6.05% (inactive)

Row | Compound | Potency | activity, negative = inhibition
18 | O=C(O)c1cccnc1C(=O)O |  | 21% (inactive)
19 | Oc1ccc(Nc2ccccc2)cc1 |  | -0.233% (inactive)
20 | COC(=O)[C@@H]1CC2=CC(=O)CC[C@]2(C)[C@@]23O[C@@H]2C[C@@]2(C)[C@@H](CC[C@@]24CCC(=O)O4)[C@H]13 |  | -0.657% (inactive)
21 | COCC(O)CO (configuration not stated) |  | 0.867% [at 95 µM] (inactive)
22 | CCC(=O)OC/C=C/c1ccccc1 |  | -6.1% (inactive)
23 | CCc1cccc(N(C)C(N)=Nc2cccc3ccccc23)c1 |  | 23.4% (inactive)
24 | O=Cc1c(Cl)cccc1Cl |  | -8.52% [at 95 µM] (inactive)
25 | c1cnc2c(n1)CCCC2 |  | -4.45% (inactive)
26 | C[Si]1(C)O[Si](C)(C)O[Si](C)(C)O1 |  | 14.6% (inactive)
27 | COC(OC)(C(=O)c1ccccc1)c1ccccc1 |  | -15.9% (inactive)
28 | CC(C)CCCC(=O)O |  | 7.98% (inactive)
29 | CCCOCCOCCO |  | 9.93% (inactive)
30 | CC1CN(c2cc3c(cc2F)c(=O)c(C(=O)O)cn3-c2ccc(F)cc2F)CCN1 (configuration not stated) |  | -15.3% (inactive)
31 | CC(C)(CCl)c1ccccc1 |  | -12.7% (inactive)
32 | CC(Cl)C(Cl)Cl (configuration not stated) |  | -4.59% (inactive)
33 | Cc1nc2ccccc2s1 |  | 3.24% [at 95 µM] (inactive)
34 | C=CCCCCCCCCCCCCCCCC |  | 12.3% [at 8.47 µM] (inactive)

Test system: not listed separately
Assay: qHTS assay to identify aromatase inhibitors - cell viability counter screen (AID 743084);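 note: cells stimulated with testosterone during compound exposure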
Conditions: MCF-7 aro ERE viability, CellTiter-Fluor, 24 h; series mostly up to 70.3 µM; activity change, negative = cytotoxicity: at the top concentration

Row | Compound | activity change, negative = cytotoxicity | Potency
35 | Fc1ccccc1[C@@H](F)COC1CCC(Nc2ncnc3[nH]ncc23)CC1 (some centres not stated) | -22.8% (inactive) | 
36 | CC(C)=CC=O | 17.1% [at 95 µM] (inactive) | 
37 | CC(=O)Nc1ccc(N)cc1 | 2.27% [at 95 µM] (inactive) | 
38 | O=S1OCCO1 | 15.8% [at 95 µM] (inactive) | 
39 | CC(COc1ccc(C(C)(C)C)cc1)OS(=O)OCCCl (configuration not stated) | -1.02% [at 95 µM] (inactive) | 
40 | CCCOC(=O)c1ccc(C(=O)OCCC)nc1 | 10.6% (inactive) | 
41 | CCCCCCCCCCCCCCCCBr | -2.81% [at 32.5 µM] (inactive) | 
42 | C=CC(=C)CCCC(C)(C)OC(C)=O | -1.73% (inactive) | 
43 | OCC1CC=CCC1 (configuration not stated) | 13.1% (inactive) | 
44 | CO[C@H]1C=CO[C@@]2(C)Oc3c(C)c(O)c4c(O)c(c5c(c4c3C2=O)=NC2(CCN(CC(C)C)CC2)N=5)NC(=O)/C(C)=C\C=C/[C@H](C)[C@H](O)[C@@H](C)[C@@H](O)[C@@H](C)[C@H](OC(C)=O)[C@@H]1C |  | 30 µM (active)
45 | CCCCCC=CCC=CCCCCCCCC(=O)OCC | -1.87% (inactive) | 
46 | COc1cc2c(N3CCN(C(=O)Nc4ccc(OC(C)C)cc4)CC3)ncnc2cc1OCCCN1CCCCC1 | -15.6% (inactive) | 
47 | CC(=O)[C@H]1CC[C@H]2[C@@H]3C=CC4=CC(=O)CC[C@@]4(C)[C@@H]3CC[C@]12C | 5.96% [at 32.5 µM] (inactive) | 
48 | CCCCCCCCCCCCCCC[C@H](O)[C@@H](N)CO | 1.87% (inactive) | 
49 | O=C(O)c1cccnc1C(=O)O | 5.49% (inactive) | 
50 | Oc1ccc(Nc2ccccc2)cc1 | -3.65% (inactive) | 
51 | CC1(C)C2=CCCC(C)(C)[C@]23CC[C@H]1C3 | -13.2% (inactive) | 

Row | Compound | activity change, negative = cytotoxicity | Potency
52 | COC(=O)[C@@H]1CC2=CC(=O)CC[C@]2(C)[C@@]23O[C@@H]2C[C@@]2(C)[C@@H](CC[C@@]24CCC(=O)O4)[C@H]13 | -13.8% (inactive) | 
53 | COCC(O)CO (configuration not stated) | -3.32% [at 95 µM] (inactive) | 
54 | CCC(=O)OC/C=C/c1ccccc1 | -14.6% (inactive) | 
55 | CCc1cccc(N(C)C(N)=Nc2cccc3ccccc23)c1 | 0.402% (inactive) | 
56 | O=Cc1c(Cl)cccc1Cl | 2.54% [at 95 µM] (inactive) | 
57 | c1cnc2c(n1)CCCC2 | 2.09% (inactive) | 
58 | C[Si]1(C)O[Si](C)(C)O[Si](C)(C)O1 | 4.96% (inactive) | 
59 | COC(OC)(C(=O)c1ccccc1)c1ccccc1 | 7.84% (inactive) | 
60 | CC(C)CCCC(=O)O | -1.35% (inactive) | 
61 | CCCOCCOCCO | 11.1% (inactive) | 
62 | CC1CN(c2cc3c(cc2F)c(=O)c(C(=O)O)cn3-c2ccc(F)cc2F)CCN1 (configuration not stated) | -1.72% (inactive) | 
63 | CC(C)(CCl)c1ccccc1 | -11% (inactive) | 
64 | Nc1ccc(Cl)cc1[N+](=O)[O-] | -7.33% (inactive) | 
65 | CC(Cl)C(Cl)Cl (configuration not stated) | 6.44% (inactive) | 
66 | Cc1nc2ccccc2s1 | 2.17% [at 95 µM] (inactive) | 
67 | C=CCCCCCCCCCCCCCCCC | 17.8% [at 8.47 µM] (inactive) | 
